Experimental data reported in PubChem BioAssay (EPA / NIEHS).
Records with an inconclusive call do not appear. The source made the active and inactive calls. Rule for the calls, unless noted: active = hit-call score of the fitted dose curve at least 0.9, where 1 is the maximum; inactive = score below 0.9.

Assays:
[1] = read-out: E-selectin (Homo sapiens) (UniProt P16581); assay: BSK_3C_Eselectin: BioMAP Diversity Plus: 3C Assay for Eselectin Biomarker Activity (AID 2283015); settings: primary human endothelial cells (HUVEC); actives raise or lower the signal
Summary of the method: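 Primary human umbilical vein endothelial cells (3C system), read 24 h after compound addition; E-selectin measured by ELISA. Bidirectional curve fitting against DMSO baseline; cytotoxicity by parallel SRB total-protein staining.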

[2] = read-out: Interleukin-1 alpha (IL1a), IL1A (gene 3552); assay: BSK_BE3C_IL1a: BioMAP Diversity Plus: BE3C Assay for Interleukin-1 alpha (IL1a) Biomarker Activity (AID 2283016); settings: primary human bronchial epithelial cells; actives raise or lower the signal
Summary of the method: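 BE3C primary human bronchial epithelium; cpd 24 h; IL-1a by ELISA; bidirectional fit vs DMSO; parallel SRB (0.1% SRB, 10% TCA fix, 560 nm) for cytotoxicity.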

[3] = read-out: Monocyte Chemoattractant Protein-1 (MCP1), CCL2 (gene 6347); assay: BSK_3C_MCP1: BioMAP Diversity Plus: 3C Assay for Monocyte Chemoattractant Protein-1 (MCP1) Biomarker Activity (AID 2283017); settings: primary human endothelial cells (HUVEC); actives raise or lower the signal
Summary of the method: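 Human umbilical vein endothelial cells (3C system) exposed to chemicals for 24 h; MCP-1 quantified by ELISA against the DMSO baseline with bidirectional fitting, and parallel SRB staining used to assess cytotoxicity.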

[4] = read-out: Human Leukocyte Antigen - DR isotype (HLADR), HLA-DRA (gene 3122); assay: BSK_3C_HLADR: BioMAP Diversity Plus: 3C Assay for Human Leukocyte Antigen - DR isotype (HLADR) Biomarker Activity (AID 2283019); settings: primary human endothelial cells (HUVEC); actives raise or lower the signal
Summary of the method: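 HUVEC monoculture, HLA-DR measured by ELISA 24 h after chemical dosing. Fitted bidirectionally against DMSO baseline; parallel SRB staining assessed cytotoxicity, with 3C proliferation read by SRB at 48 h.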

[5] = read-out: Interleukin-8 (IL8), CXCL8 (gene 3576); assay: BSK_3C_IL8: BioMAP Diversity Plus: 3C Assay for Interleukin-8 (IL8) Biomarker Activity (AID 2283020); settings: primary human endothelial cells (HUVEC); actives raise or lower the signal
Summary of the method: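 ELISA read-out of IL-8 from human umbilical vein endothelium, measured 24 h after chemical dosing. Activity is expressed relative to DMSO negative control, with both increases and decreases fitted.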

[6] = read-out: Monokine induced gamma interferon (MIG), CXCL9 (gene 4283); assay: BSK_3C_MIG: BioMAP Diversity Plus: 3C Assay for Monokine induced gamma interferon (MIG) Biomarker Activity (AID 2283021); settings: primary human endothelial cells (HUVEC); actives raise or lower the signal;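 for AC50: MIG protein level measured by immunoassay in the treated endothelial cultures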
Summary of the method: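 Read-out is ELISA detection of MIG on human umbilical vein endothelial cells, taken 24 h after dosing. Gain or loss of signal was scored relative to DMSO controls using bidirectional curve fitting.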

[7] = BSK_3C_SRB: Viability Assessment in the BioMAP Diversity Plus: 3C Assay (AID 2283023); settings: primary human endothelial cells (HUVEC);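 note: fitted both ways against DMSO so a hit may be signal rise or drop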
Summary of the method: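 Human umbilical vein endothelial cells in the 3C system, treated 24 h. Total protein measured by 0.1% sulforhodamine B staining after 10% TCA fixation, read at 560 nm; bidirectional fit versus DMSO.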

[8] = read-out: Matrix Metallopeptidase 1 (MMP1), MMP1 (gene 4312); assay: BSK_BE3C_MMP1: BioMAP Diversity Plus: BE3C Assay for Matrix Metallopeptidase 1 (MMP1) Biomarker Activity (AID 2283024); settings: primary human bronchial epithelial cells; actives raise or lower the signal
Summary of the method: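 Human bronchial epithelial cells (BE3C system) exposed to compound for 24 h; MMP1 then quantified by ELISA. Activity was fitted in both directions relative to DMSO.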

[9] = BSK_3C_Vis: BioMAP Diversity Plus: 3C Assay for Morphology Visualization (AID 2283025); settings: primary human endothelial cells (HUVEC);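 note: fitted both ways so gain or loss versus DMSO counts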;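 for AC50: light microscopy image of cell morphology used as background control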
Summary of the method: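 Chemicals were added to primary human umbilical vein endothelium, cells were incubated 24 h, and morphology was then visualized by light microscopy. Gain or loss of signal was fitted bidirectionally relative to DMSO.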

[10] = read-out: Pselectin, SELP (gene 6403); assay: BSK_4H_Pselectin: BioMAP Diversity Plus: 4H Assay for Pselectin Biomarker Activity (AID 2283026); settings: primary human endothelial cells (HUVEC); actives raise or lower the signal
Summary of the method: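 ELISA read-out of P-selectin on human umbilical vein endothelium after 24 h of dosing. Values derive from bidirectional fitting relative to DMSO. Parallel SRB protein staining flagged overt cytotoxicity.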

[11] = BSK_BE3C_SRB: Viability Assessment in the BioMAP Diversity Plus: BE3C Assay (AID 2283028); settings: primary human bronchial epithelial cells;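 for AC50: fitted both ways so AC50 may mark signal gain or loss versus DMSO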
Summary of the method: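 Human bronchial epithelial primary cells in confluent culture, 24 h after chemical dosing; total protein by 0.1% SRB staining after 10% TCA fixation, read at 560 nm. Bidirectional fitting versus DMSO baseline.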

[12] = read-out: Thrombomodulin, THBD (gene 7056); assay: BSK_3C_Thrombomodulin: BioMAP Diversity Plus: 3C Assay for Thrombomodulin Biomarker Activity (AID 2283029); settings: primary human endothelial cells (HUVEC); actives raise or lower the signal
Summary of the method: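 Read-out is ELISA of thrombomodulin on human umbilical vein endothelium 24 h after chemical dosing. Gain or loss of signal is scored relative to DMSO. Overt cytotoxicity is checked in parallel cultures by sulforhodamine B staining.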

[13] = read-out: Urokinase-type plasminogen activator receptor (uPAR), PLAUR (gene 5329); assay: BSK_4H_uPAR: BioMAP Diversity Plus: 4H Assay for Urokinase-type plasminogen activator receptor (uPAR) Biomarker Activity (AID 2283030); settings: primary human endothelial cells (HUVEC); actives raise or lower the signal
Summary of the method: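 Human umbilical vein endothelial cells in the 4H system, 24 h after chemical dosing. Cell-surface uPAR measured by ELISA, fitted in both directions versus DMSO; cytotoxicity checked by SRB total protein in parallel cultures.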

[14] = read-out: Vascular endothelial growth factor receptor 2 (Homo sapiens) (UniProt P35968); assay: BSK_4H_VEGFRII: BioMAP Diversity Plus: 4H Assay for Vascular endothelial growth factor receptor 2 (VEGFR2) Biomarker Activity (AID 2283031); settings: primary human endothelial cells (HUVEC); actives raise or lower the signal;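 for AC50: cell-surface VEGFR2 protein level quantified by ELISA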
Summary of the method: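 Primary human umbilical vein endothelial cells (4H system), 24 h exposure; cell-surface VEGFR2 measured by ELISA. Bidirectional fitting versus DMSO; cytotoxicity checked in parallel by SRB total-protein staining.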

[15] = read-out: Vascular cell adhesion molecule 1 (VCAM1), VCAM1 (gene 7412); assay: BSK_4H_VCAM1: BioMAP Diversity Plus: 4H Assay for Vascular cell adhesion molecule 1 (VCAM1) Biomarker Activity (AID 2283033); settings: primary human endothelial cells (HUVEC); actives raise or lower the signal
Summary of the method: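 ELISA read-out of VCAM-1 on human umbilical vein endothelium 24 hours after chemical dosing; gain or loss of signal was fitted relative to DMSO, with sulforhodamine B staining of parallel cultures flagging overt cytotoxicity.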

[16] = read-out: Interferon-gamma inducible Protein 10 (IP10), CXCL10 (gene 3627); assay: BSK_BE3C_IP10: BioMAP Diversity Plus: BE3C Assay for Interferon-gamma inducible Protein 10 (IP10) Biomarker Activity (AID 2283034); settings: primary human bronchial epithelial cells; actives raise or lower the signal
Summary of the method: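 Chemical is dosed onto human lung bronchial epithelial primary cells, cultures are incubated 24 h, and IP-10 is then quantified by ELISA. Gain or loss of signal is fitted in both directions relative to DMSO.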

[17] = read-out: Monocyte Chemoattractant Protein-1 (MCP1), CCL2 (gene 6347); assay: BSK_4H_MCP1: BioMAP Diversity Plus: 4H Assay for Monocyte Chemoattractant Protein-1 (MCP1) Biomarker Activity (AID 2283018); settings: primary human endothelial cells (HUVEC); actives raise or lower the signal
Summary of the method: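 ELISA read-out of MCP-1 from human vascular endothelial primary cells taken at 24 hours after compound exposure. Activity was fitted in both directions relative to DMSO, which served as negative control.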

[18] = target: human Vitamin D Receptor (VDR), VDR (gene 7421) (UniProt P11473); assay: ATG_VDR_TRANS: Attagene TRANS-FACTORIAL HepG2 Assay for human Vitamin D Receptor (VDR) (AID 2283022; active = hit-call score of the fitted dose curve at least 0.9, where 1 is the maximum)
Summary of the method: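 HepG2 cells were transiently transfected with GAL4-UAS reporter units and a chimeric VDR-Gal4 construct, then dosed for 24 hours. Reporter mRNA was quantified by RT-PCR, fluorescent labeling, HpaI digestion and capillary electrophoresis; gain of signal analysed vs DMSO.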

[19] = BSK_4H_SRB: Viability Assessment in the BioMAP Diversity Plus: 4H Assay (AID 2283027); settings: primary human endothelial cells (HUVEC);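 note: cells exposed to compound for 24 h before staining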;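 for AC50: curves fitted both ways versus DMSO so AC50 may be loss or gain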
Summary of the method: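 Absorbance at 560 nm of SRB-stained total protein served as the viability read-out in confluent primary human umbilical vein endothelium 24 h after chemical treatment. Curves were fitted bidirectionally against DMSO as negative control.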

[20] = read-out: Human Leukocyte Antigen - DR isotype (HLADR), HLA-DRA (gene 3122); assay: BSK_BE3C_HLADR: BioMAP Diversity Plus: BE3C Assay for Human Leukocyte Antigen - DR isotype (HLADR) Biomarker Activity (AID 2283032); settings: primary human bronchial epithelial cells; actives raise or lower the signal
Summary of the method: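 ELISA read-out of HLA-DR on human lung bronchial epithelial primary cells, measured 24 h post-dosing. Both increases and decreases were scored relative to DMSO vehicle.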

Measured: AC50

human Vitamin D Receptor (VDR), VDR (gene 7421), sequence (P11473 whole entry, looked up, the tested form may be a part): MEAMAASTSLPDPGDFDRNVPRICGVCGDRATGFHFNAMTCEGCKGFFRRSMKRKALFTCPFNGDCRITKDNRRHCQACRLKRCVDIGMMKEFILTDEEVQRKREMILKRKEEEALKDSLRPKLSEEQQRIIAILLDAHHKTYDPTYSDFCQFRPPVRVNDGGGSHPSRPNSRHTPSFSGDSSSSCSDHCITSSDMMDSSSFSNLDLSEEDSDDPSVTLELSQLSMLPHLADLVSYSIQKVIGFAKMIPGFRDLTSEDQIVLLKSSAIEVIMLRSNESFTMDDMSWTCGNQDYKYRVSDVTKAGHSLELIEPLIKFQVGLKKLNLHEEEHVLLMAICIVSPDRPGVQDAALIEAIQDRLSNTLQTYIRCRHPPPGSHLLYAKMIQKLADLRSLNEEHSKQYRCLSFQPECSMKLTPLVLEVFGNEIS
E-selectin (Homo sapiens), sequence (P16581 whole entry, looked up): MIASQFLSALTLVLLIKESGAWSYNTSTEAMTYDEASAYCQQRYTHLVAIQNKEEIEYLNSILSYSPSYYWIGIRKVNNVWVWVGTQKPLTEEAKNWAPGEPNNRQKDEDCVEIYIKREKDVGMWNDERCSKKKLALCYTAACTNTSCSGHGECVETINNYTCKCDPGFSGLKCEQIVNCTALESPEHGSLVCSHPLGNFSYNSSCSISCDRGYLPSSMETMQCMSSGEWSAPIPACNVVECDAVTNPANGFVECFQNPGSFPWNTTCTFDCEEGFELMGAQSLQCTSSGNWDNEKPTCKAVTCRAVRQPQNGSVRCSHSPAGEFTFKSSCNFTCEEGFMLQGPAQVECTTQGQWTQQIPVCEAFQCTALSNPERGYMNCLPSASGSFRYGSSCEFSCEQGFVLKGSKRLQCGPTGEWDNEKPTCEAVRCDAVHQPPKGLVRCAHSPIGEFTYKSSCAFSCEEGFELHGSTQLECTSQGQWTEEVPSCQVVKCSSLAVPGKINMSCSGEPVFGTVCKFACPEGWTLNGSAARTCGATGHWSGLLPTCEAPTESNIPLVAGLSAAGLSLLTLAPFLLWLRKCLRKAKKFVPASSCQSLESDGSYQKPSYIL

COCCOCCOCCOC
not listed: [17] | [18] | [19] | [20]
inactive: all other assays above

O=C1OC(=O)C2C3C=CC(C3)C12 (centres undefined)
not listed: [2] | [19] | [20]
inactive: all other assays above

Cc1c(-c2cccnc2)c2ccccc2n1CCCCC(=O)O
not listed: [17] | [18]
inactive: all other assays above

Clc1nc(Cl)c(Cl)c(Cl)c1Cl
active: [4] 31.2 µM | [5] 14.2 µM | [9] 37.5 µM | [10] 30.2 µM | [20] 26.4 µM | [15] 20 µM
not listed: [2] | [19]
inactive: all other assays above

CC(C)=CCC/C(C)=C/CO
not listed: [9] | [17] | [20]
inactive: all other assays above

CC(C)CCCCCCOC(=O)c1ccc(C(=O)OCCCCCCC(C)C)c(C(=O)OCCCCCCC(C)C)c1
not listed: [9] | [17] | [18] | [19]
inactive: all other assays above

Nc1ccc(Nc2ccccc2)cc1
active: [1] 5.7 µM | [4] 2.83 µM | [8] 8.67 µM | [10] 3.97 µM | [15] 3.97 µM
not listed: [13] | [17] | [18] | [19] | [20]
inactive: all other assays above

CCOc1cccc(-n2cc(C(=O)N3CCN(c4cc(C(=O)O)c5ccccc5c4)CC3)nc2-c2ccc(C)cc2)c1
active: [2] 29.2 µM | [3] 23 µM | [4] 15.3 µM | [5] 11.9 µM | [6] 35.5 µM | [7] 16.8 µM | [8] 33.4 µM | [10] 26.2 µM | [19] 13.7 µM | [11] 31.3 µM | [13] 12.7 µM | [14] 18.2 µM | [15] 29.9 µM | [16] 15 µM
inactive: [1] | [18] | [12]

Cc1ccc(S(=O)(=O)O)cc1C
not listed: [2] | [20]
inactive: all other assays above

O=C1CCC(N2C(=O)c3ccccc3C2=O)C(=O)N1 (centres undefined)
not listed: [17] | [18] | [19] | [20]
inactive: all other assays above

O=c1n(CC2CO2)c(=O)n(CC2CO2)c(=O)n1CC1CO1 (centres undefined)
active: [1] 16.1 µM | [3] 20 µM | [4] 21.5 µM | [5] 13.2 µM | [7] 17.5 µM | [9] 39 µM | [10] 11.8 µM | [19] 15.1 µM | [15] 23.4 µM
not listed: [2] | [20]
inactive: all other assays above

O=C1CCCCCN1
not listed: [2]
inactive: all other assays above

NC(=O)NO
not listed: [2] | [19] | [20]
inactive: all other assays above

CCCN(C1CCN(C(=O)C2CCNCC2)CC1)[C@@H]1CCc2ccc(OC)cc2C1
not listed: [9] | [17] | [20]
inactive: all other assays above
